# In PubChem BioAssay (EPA / NIEHS):
# Where “and” joins values, the source holds several entries; their conditions need not be identical. Equal values may be shown once. Inconclusive results are not listed. Calls of active or inactive are those of the source. Rule for the calls: active = hit-call score of the fitted dose curve at least 0.9, where 1 is the maximum; inconclusive = response in the unintended direction; inactive = score below 0.9.
# Columns and labels:
# [1] = TOX21_p53_BLA_p2_viability: Viability Assessment in the Tox21 HCT-116 p53 Agonism Beta-lactamase Assay, Phase 2 (AID 2283591);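 note: compound exposure lasted 16 h at 37 °C; actives lower the ATP signal meaning cytotoxicity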
# Outline: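 Cytotoxicity readout: CellTiter-Glo ATP luminescence, 30 min at room temperature, after the beta-lactamase read. Cells were HCT116 exposed 16 h at 37C to compounds pin-transferred at 217-fold dilution from DMSO stocks.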
# [2] = target: Cellular tumor antigen p53 (Homo sapiens) (UniProt P04637); assay: TOX21_p53_BLA_p2_ratio: Tox21 HCT-116 p53 Agonism Beta-lactamase Assay, Ratio, Phase 2 (AID 2283592)
# Outline: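 HCT-116 cells with p53-responsive beta-lactamase reporter, 4000 cells/well, preincubated 5 h, then compound in DMSO (217-fold dilution) for 16 h at 37C. CCF4-AM substrate 2 h at room temperature; 460/530 nm emission ratio fitted upward versus DMSO.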
# [3] = TOX21_p53_BLA_p3_viability: Viability Assessment in the Tox21 HCT-116 p53 Agonism Beta-lactamase Assay, Phase 3 (AID 2283593);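 note: cells exposed to compound for 16 h before reading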
# Outline: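 Cellular ATP was quantified by CellTiter-Glo luminescence, read after 30 min at room temperature. Beforehand, HCT116 cells (4000/well) received compound 5 h post-seeding, 217-fold diluted from DMSO, then incubated 16 h at 37C.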
# [4] = target: Cellular tumor antigen p53 (Homo sapiens) (UniProt P04637); assay: TOX21_p53_BLA_p3_ratio: Tox21 HCT-116 p53 Agonism Beta-lactamase Assay, Ratio, Phase 3 (AID 2283596)
# Outline: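 HCT116 p53-bla cells (4000/well) given compound in DMSO (217-fold dilution) after 5 h, incubated 16 h at 37C. CCF4-AM substrate 2 h at room temperature; 460/530 nm emission ratio, gain fitted against DMSO.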
# [5] = TOX21_p53_BLA_p4_viability: Viability Assessment in the Tox21 HCT-116 p53 Agonism Beta-lactamase Assay, Phase 4 (AID 2283597);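 note: hits lower the luminescence signal meaning cytotoxicity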
# Outline: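 HCT-116 p53-bla cells, 4000/well, dosed after 5 h attachment and incubated 16 h at 37 °C, 5% CO2. Viability from CellTiter-Glo ATP luminescence after 30 min at room temperature, taken after the beta-lactamase read; loss of signal indicates cytotoxicity.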
# [6] = target: Cellular tumor antigen p53 (Homo sapiens) (UniProt P04637); assay: TOX21_p53_BLA_p5_ratio: Tox21 HCT-116 p53 Agonism Beta-lactamase Assay, Ratio, Phase 5 (AID 2283599)
# Outline: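 Beta-lactamase reporter ratio (blue 460 nm over green 530 nm, 405 nm excitation) after 2 h CCF4-AM loading, in HCT-116 cells exposed 16 h at 37 C to compounds pinned at 217-fold dilution. Increases relative to DMSO baseline scored.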
# [7] = TOX21_p53_BLA_p5_viability: Viability Assessment in the Tox21 HCT-116 p53 Agonism Beta-lactamase Assay, Phase 5 (AID 2283600)
# Outline: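 HCT-116 p53 beta-lactamase reporter cells, 4000/well, were exposed to compound (pin transfer, 217-fold dilution) for 16 hours at 37C. Cellular ATP was read by CellTiter-Glo luminescence after 30 min at room temperature.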
# [8] = target: Cellular tumor antigen p53 (Homo sapiens) (UniProt P04637); assay: TOX21_p53_BLA_p4_ratio: Tox21 HCT-116 p53 Agonism Beta-lactamase Assay, Ratio, Phase 4 (AID 2283601)
# Outline: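 Signal is the blue/green (460nm/530nm) ratio of cleaved versus uncleaved CCF4-AM substrate, read after 2 h substrate loading. Cells were HCT116 carrying the p53-responsive beta-lactamase reporter, dosed 16 h at 37C, 5% CO2; CellTiter-Glo measured in parallel.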
# Cellular tumor antigen p53 (Homo sapiens), sequence (P04637 whole entry, looked up): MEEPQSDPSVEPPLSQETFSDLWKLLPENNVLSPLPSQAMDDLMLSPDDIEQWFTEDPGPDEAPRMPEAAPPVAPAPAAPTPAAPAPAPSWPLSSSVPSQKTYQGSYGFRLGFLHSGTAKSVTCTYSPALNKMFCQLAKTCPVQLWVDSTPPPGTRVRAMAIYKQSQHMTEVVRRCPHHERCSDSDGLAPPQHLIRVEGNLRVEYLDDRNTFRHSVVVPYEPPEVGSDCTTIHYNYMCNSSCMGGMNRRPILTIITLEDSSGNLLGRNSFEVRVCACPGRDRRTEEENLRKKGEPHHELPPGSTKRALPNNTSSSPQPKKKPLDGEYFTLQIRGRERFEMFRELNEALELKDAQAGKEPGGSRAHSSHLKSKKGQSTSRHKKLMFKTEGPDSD
SMILES,AC50 [1],AC50 [2],AC50 [3],AC50 [4],AC50 [5],AC50 [6],outcome [7],AC50 [8],outcome [3],outcome [4],outcome [1],outcome [2],outcome [5],outcome [6],outcome [8]
CC(=O)Oc1ccc(C2(c3ccc(OC(C)=O)cc3)C(=O)Nc3ccccc32)cc1,781 nM (active) and 543 nM (active),540 nM (active) and 368 nM (active),633 nM (active) and 692 nM (active),641 nM (active) and 515 nM (active),580 nM (active) and 459 nM (active),663 nM (active) and 407 nM (active),inactive,555 nM (active) and 464 nM (active),–,–,–,–,–,–,–
CC(NCCC(c1ccccc1)c1ccccc1)c1ccccc1 (stereo not drawn),26.6 µM (active),33.9 µM (active),–,–,32.5 µM (active),35.8 µM (active),inactive,39.4 µM (active),inactive,inactive,–,–,–,–,–
C/C(=C(\CCOC(=O)c1ccccc1)SS/C(CCOC(=O)c1ccccc1)=C(/C)N(C=O)Cc1cnc(C)nc1N)N(C=O)Cc1cnc(C)nc1N,–,–,–,–,–,–,inactive,–,inactive,inactive,inactive,inactive,inactive,inactive,inactive
O=C(CCCN1CCC(O)(c2ccc(Br)cc2)CC1)c1ccc(F)cc1,–,–,–,–,–,–,inactive,–,inactive,inactive,inactive,inactive,inactive,inactive,inactive
CC(=O)NCc1c(I)c(NC(C)=O)c(I)c(C(=O)O)c1I,–,–,–,–,–,–,inactive,–,inactive,inactive,inactive,inactive,inactive,inactive,inactive
O=C1c2ccccc2C(=O)C1(O)O,88.5 µM (active),31.8 µM (active),63.8 µM (active),22.8 µM (active),60.2 µM (active),29 µM (active),inactive,36.3 µM (active),–,–,–,–,–,–,–
N=C(N)c1ccc(OCCCOc2ccc(C(=N)N)cc2)cc1,–,–,–,–,–,–,inactive,–,inactive,inactive,inactive,inactive,inactive,inactive,inactive
C1CCCC1.C1CCCC1.[Cl][V][Cl],–,–,–,–,40.3 µM (active),–,inactive,–,inactive,inactive,inactive,inactive,–,inactive,inactive
O=C(NOC[C@H](O)CO)c1ccc(F)c(F)c1Nc1ccc(I)cc1F,–,–,–,–,–,–,inactive,–,inactive,inactive,inactive,inactive,inactive,inactive,inactive
COc1cc2[nH]c(=O)[nH]c(=O)c2cc1OC,–,–,–,–,–,–,inactive,–,inactive,inactive,inactive,inactive,inactive,inactive,inactive
CN(C)[C@@H]1C(=O)C(C(=O)NCN2CCCC2)=C(O)[C@@]2(O)C(=O)C3=C(O)c4c(O)cccc4[C@@](C)(O)C3C[C@@H]12 (stereo partly drawn),–,–,–,–,–,–,inactive,–,inactive,inactive,inactive,inactive,inactive,inactive,inactive
